The source of these data is PubChem BioAssay (NCATS).

Results filed as inconclusive are left out. Activity calls are given as the source filed them. Calls come from the whole dose curve; as a rule, active = well fitted cell-killing curve with a large enough effect; inconclusive = small, poorly fitted or top-dose-only effect; inactive = flat fitted curve, though single readings scatter.

The test is described as follows: Cell Viability - LYMP2-015 (AID 971). Note: nearly all actives have a fitted effect of over 55% in size. Conditions: LYMP2-015 lymphoblastoid cell viability; series mostly up to 92.2 µM. An excerpt:
NIH Chemical Genomics Center [NCGC]
NIH Molecular Libraries Screening Centers Network [MLSCN]
National Institutes of Environmental Health Sciences [NIEHS]
National Toxicology Program [NTP]
We have developed a 1536-well cell-based assay for quantitative high throughput screening (qHTS) against a number of cell lines to determine in vitro cytotoxicity of small molecules. This particular assay uses a human lymphoblastoid cell line (LYMP2-015) purchased from Coriell Institute for Medical Research.
NCGC Assay Protocol Summary:
The CellTiter-Glo luminescent cell viability assay (Promega) is a homogeneous method to measure the number of viable cells in culture. The end point readout of this assay is based on quantitation of intracellular ATP, an indicator of metabolic activity, using the luciferase reaction. Luciferase catalyzes the oxidation of beetle Luciferin to oxyluciferin and light in the presence of ATP. The luminescent signal is proportional to amount of ATP present.
Using the CellTiter-Glo luminescent cell viability assay, the amount of cellular ATP was measured in the lymphoblastoid cell line with complete culture medium following compound treatment for 24 hours. The assay was performed in opaque white Kalypsys 1536-well plates. In the screen, tetraoctylammonium bromide was used as positive control. Library compounds were measured for their ability to cause acute toxicity in the cell line, as reflected by a decrease in intracellular ATP levels, in a concentration-dependent manner. […] AC50 values were determined from concentration-response data modeled with the standard Hill equation.
qHTS protocol for CellTiter Glo lymphoblastoid cellular assay
[Step] [Parameter] [Value] [Description]
1. Reagent; 5 uL; 2500 lymphoblastoid cells/well
2. Time; 5 hr; 37 C incubation
4. Controls; 23 nL; Tetraoctylammonium bromide 6.4pM to 92 uM
5. Time; 24 hr; 37 C incubation
6. Reagent; 5 uL; CellTiter Glo reagent
7. Time; 30 min; Room Temperature
8. Detection; Luminescence; Viewlux plate reader
Keywords: cell viability, cytotoxicity, lymphoblastoid cell line, luminescence, NTPHTS, NTPHTS_NCGC, NIEHS, DSSTox, MLSMR, MLSCN, NIH Roadmap, qHTS, NCGC
Turning to `CCOC(=O)c1ccccc1N`, the outcome was inactive. Turning to `Cc1ccccc1O`, the compound was called inactive. `CC(=O)[C@H]1CC[C@H]2[C@@H]3CCC4=CC(=O)CC[C@]4(C)[C@H]3CC[C@]12C`: the call was inactive. Take `c1ccc(Nc2ccc3ccccc3c2)cc1`: the outcome was inactive. `c1ccc2c(c1)-c1cccc3cccc-2c13`: the outcome was inactive. Turning to `CC(=O)/C=C/c1ccccc1`, the compound was classed as inactive.

Regarding `CC(C)COC(=O)c1ccccc1C(=O)OCC(C)C`, the call was inactive. The entry for `Oc1ccccc1Cl` is “inactive”; for `O=Cc1ccccc1` it is “inactive”.

For the compound `CCOc1cc(C=O)ccc1O`, the result was inactive. On to `COC(=O)c1ccccc1C(=O)OC`, for which the compound was called inactive. In the case of `CC(C)(c1ccc(OCC2CO2)cc1)c1ccc(OCC2CO2)cc1` (centres undefined), the call was inactive. On to `COC1=CC(=O)OC(CCc2ccc3c(c2)OCO3)C1` (centres undefined), for which the compound was classed as inactive.

With `Oc1c(Cl)c(Cl)c(Cl)c(Cl)c1Cl`, the result was inactive.
